# Experimental data taken from the supplement of paper PMC6555819.
# Experiments:
# Assay in all cases: PBM binding z-score (relative to random genomic background probes); higher = stronger binding; sequences stand for … in GC…GCGATTGACAGCGTAGAATGAAGG
# [1] = test system: FXR:RXRa (NR concentration 270 nM, RXRa partner concentration 90 nM)
# In short: (§1)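 Scanned fluorescence from custom Agilent 4×180K protein-binding microarrays was regression-normalized. Binding z-scores use random background probes as reference. Ligand-free nuclear receptor dimers were incubated on the arrays for 1 h and detected with antibodies against each partner (one per run).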
# [2] = test system: LXRa:RXRa (NR concentration 270 nM, RXRa partner concentration 90 nM)
# In short: as §1
# [3] = test system: LXRa homodimer (NR concentration 270 nM)
# In short: as §1
# [4] = test system: LXRb:RXRa (NR concentration 270 nM, RXRa partner concentration 90 nM)
# In short: as §1
# [5] = test system: LXRb homodimer (NR concentration 270 nM)
# In short: as §1
# [6] = test system: PPARa:RXRa (NR concentration 270 nM, RXRa partner concentration 90 nM)
# In short: as §1
# [7] = test system: PPARg:RXRa (NR concentration 180 nM, RXRa partner concentration 90 nM)
# In short: as §1
# [8] = test system: PPARg:RXRa 270nM:90nM, anti-RXR (NR concentration 270 nM, RXRa partner concentration 90 nM)
# In short: as §1
# [9] = test system: PPARg:RXRa 30nM:10nM, anti-RXR (NR concentration 30 nM, RXRa partner concentration 10 nM)
# In short: as §1
# [10] = test system: PPARg:RXRa 90nM:30nM, anti-RXR (NR concentration 90 nM, RXRa partner concentration 30 nM)
# In short: as §1
# [11] = test system: PPARg:RXRa DBDmut IVT, anti-RXR (DBD mutation: RXRa K156A/R161A, NR concentration 270 nM, RXRa partner concentration 90 nM)
# In short: as §1
# [12] = test system: PPARg:RXRa IVT, anti-PPARg (NR concentration 270 nM, RXRa partner concentration 90 nM)
# In short: as §1
# [13] = test system: PPARg DBDmut:RXRa IVT, anti-PPARg (DBD mutation: PPARg1 K132A/R137A, NR concentration 270 nM, RXRa partner concentration 90 nM)
# In short: as §1
# [14] = test system: PPARg DBDmut IVT, anti-PPARg (DBD mutation: PPARg1 K132A/R137A, NR concentration 270 nM)
# In short: as §1
# [15] = test system: PPARg homodimer (NR concentration 180 nM)
# In short: as §1
# [16] = test system: PXR:RXRa (NR concentration 270 nM, RXRa partner concentration 90 nM)
# In short: as §1
# [17] = test system: PXR homodimer (NR concentration 270 nM)
# In short: as §1
# [18] = test system: RARa:RXR (NR concentration 270 nM, RXRa partner concentration 90 nM)
# In short: as §1
# [19] = test system: RARa homodimer (NR concentration 270 nM)
# In short: as §1
# [20] = test system: RARb:RXRa (NR concentration 270 nM, RXRa partner concentration 90 nM)
# In short: as §1
Sequence,PBM binding z-score [1],PBM binding z-score [2],PBM binding z-score [3],PBM binding z-score [4],PBM binding z-score [5],PBM binding z-score [6],PBM binding z-score [7],PBM binding z-score [8],PBM binding z-score [9],PBM binding z-score [10],PBM binding z-score [11],PBM binding z-score [12],PBM binding z-score [13],PBM binding z-score [14],PBM binding z-score [15],PBM binding z-score [16],PBM binding z-score [17],PBM binding z-score [18],PBM binding z-score [19],PBM binding z-score [20]
ATATGTAGGTTATCGGGGCATTCAGTTTGCGCAT,1.18,1.49,0.936,2.57,1.81,3.95,5.76,5,2.48,4.06,7.24,7.25,3.45,3.12,2.07,1.72,3,1.04,1.6,1.7
TCATATAGGCAAATGCTAGGTGAAAGTCCGATCT,0.729,0.526,-0.00307,0.0683,-0.278,0.735,0.411,1.55,3.12,2.14,2.29,0.809,0.452,0.623,0.286,0.34,0.108,0.528,0.507,0.0925
GATACAGCGTCAGCTAGAGGCCAGAGTATGGAAA,-1.06,-0.907,-0.84,-1.11,-1.5,-1.18,0.184,-0.842,-0.638,-1,-0.984,-0.61,-2.52,-1.12,-1.09,-0.922,-0.376,-0.685,-1.14,-0.322
ACCTACGGGTCAACGAGGTTATAGCACGCGTATA,6.4,4.83,0.64,3.98,0.188,5.36,4.44,4.86,1.47,3.68,1.41,2.79,0.196,0.0693,3.53,5.22,3.27,5.3,0.837,4.05
CATACAGGGTCAGCTAGGCCGGAGTAGGGACGGC,4.6,2.61,-0.304,1.86,0.54,3.9,2.9,2.96,0.304,1.69,0.767,2.06,0.399,0.204,1.63,1.76,-0.278,2.9,0.038,3.87
TCTGCTAGGTCAGTTGGCCAGCTAACGAGCTGCC,0.857,0.327,-0.78,-0.127,-0.163,1.2,-0.0379,1.3,0.758,1.1,2.81,2.82,0.783,0.614,-0.509,-0.116,-0.845,0.0154,-1.78,3.44
TATACAGGGTCAAAGGCCATAGTACGAATGTCGA,7.3,6.15,2.85,5.09,2.38,6.27,9.09,7.76,6.42,8.54,2.29,5.22,3.81,1.65,2.99,4.83,0.657,6.64,1.1,4.56
CCTGCTCGGTCATGGTCAGCTAATCTACAGTATG,0.209,0.33,0.0504,-0.0325,-0.00908,0.0849,0.0527,-0.261,-0.454,-0.32,0.829,0.464,-0.762,-0.953,-0.491,-0.351,-0.822,-0.293,-0.596,2.46
ACTAGCAGGCCAACTTTGGGTCACTCAAACAAAG,0.261,0.66,0.362,0.931,-0.445,1.53,0.543,0.901,-0.236,0.471,1.25,1.4,0.153,-0.0474,0.721,0.676,-0.281,1.52,-0.417,1.74
GGAACGAGGGCAAAGTTGATTGCATCTGTCGACG,1.25,0.976,-0.336,0.888,-0.546,3.9,6.23,6.84,5.63,6.92,4.27,4.05,0.0713,-0.581,0.375,1.16,0.179,1.39,-0.237,2.18
GCTGCTAGGTCAGGTTGGTTAGCTAACGGGTACG,1.06,0.689,-0.475,0.322,-0.199,1.24,0.149,0.709,-0.629,0.079,3.18,1.92,-0.902,-0.404,0.608,0.32,-0.467,0.712,-0.719,3.07
TCTTGTAGATCAGCAGGTGAAGAAAGCTGGCCAA,0.169,-0.0408,-0.605,-0.0895,-0.698,0.51,-0.409,1.19,2.2,1.8,1.32,0.857,0.193,-0.252,-1.42,-0.182,-0.577,0.0618,-0.865,-0.138
CCGAGTAGGTTATGGGACATTCAGGCAACGGTGA,0.111,0.356,0.00939,0.277,0.141,0.923,1.53,2.35,0.542,1.74,3.53,2.6,-0.291,-0.241,1.11,-0.0515,0.264,0.315,0.595,0.813
CAGACTAGGTCAGGGCCAGTATAGGAGGAACGTT,1.14,0.664,-0.52,0.152,-0.575,2.57,3.84,3.65,1.04,2.5,5.95,6.11,0.269,0.382,0.388,0.0784,-0.249,0.723,-0.255,3.12
CGTCCAAGGTCCAGGTCAGTGAAAGAGACTCGAA,0.579,0.595,0.0341,0.462,-0.914,1.17,0.0886,0.162,-0.651,-0.258,0.342,0.512,-0.921,-0.937,0.811,0.618,-0.111,0.904,0.0146,2.52
ATCTCTAGGTAAAACTCAGTTCAGTGAAGAACGC,0.591,0.776,0.947,0.542,1.02,0.518,0.101,0.473,0.403,0.618,2.63,1.95,0.847,0.779,1.22,1.7,1.99,0.609,1.49,0.514
AGCCAAAGTTCATCTAGGTAACGTAAGATATGCT,6.68,6.25,5.31,3.78,1.41,4.86,5.36,5.53,2.27,4.72,0.587,3.45,1.13,0.579,3.87,5.16,6.7,3.87,2.24,4.94
TCGTGTAGATCAAGCAGGTTAAGAAAGCCTGAGT,0.141,0.107,-0.392,0.143,-0.921,0.588,-0.429,0.747,2.07,1.61,1.24,-0.0546,-0.931,-0.429,0.148,0.421,0.251,0.318,0.0709,0.0461
TCATATAGGTAAAAGGTGAAAGTTGGTGTGGTAA,2.15,2.33,0.407,2.44,0.326,5.33,9.26,8.44,8.7,8.75,5.28,5.23,1.91,1.67,2.39,2.16,0.944,3.3,2.02,2.09
CCTAACGGGTCACGAGGTTATAGCACGACGAGCG,6.1,4.05,0.263,3.54,-0.146,5.76,6.41,5.88,2.76,4.48,3.39,4.94,1.47,0.866,2.3,4.45,0.408,5.55,1.42,4.27
CGTAAAAGTTCAAGGTAACGTAACAGAAAGCAGC,5.78,5.24,2.41,3.04,1.2,4.35,2.48,3.11,1.09,1.91,0.129,1.62,1.87,1.28,2.19,3.49,1.82,2.92,1.29,4.99
AGTCAAAGTTCACTAGGTAACGAAAGATTCAGCT,5.29,5.15,2.87,3.05,0.803,4.94,7.8,6.56,3.66,5.74,2.71,5.36,0.953,1.35,2.81,3.8,2.41,2.8,1.47,4.54
AGAATGAGGTTAAGATCAGAGAAACAGAATACAT,2.3,2.12,0.0426,1.9,-0.125,3.61,2.54,2.18,0.874,1.71,2.25,2.51,1.54,1.04,0.538,1.22,0.611,2.03,0.226,1.86
CGAACTAGGTCAGAATAGGACAGTGAAGGATGAT,1.39,0.992,-0.0335,0.45,-0.693,3.02,5.03,4.31,1.81,3.36,6.67,6.96,2.83,1.87,0.535,0.652,0.356,1.01,0.988,2.73
GCGACTGGGGCAAAGCAGGTTACCATTAGGTTGG,0.209,-0.0636,-0.502,0.31,-0.906,1.4,1.11,1.39,-0.263,0.675,4.83,3.63,-0.282,-0.886,0.27,0.143,-0.296,0.139,-0.535,0.975
ACTAGTTGGTCAGCTGAGGTCGCACACAATTCGG,1.01,0.732,0.139,1.1,0.147,1.49,0.497,0.445,-0.204,0.316,1.03,1.57,0.582,0.333,0.559,3.02,0.134,1.79,-0.0842,1.91
AGTCAAAGTTCACTAGGTAAAGTAAGATTCAGCT,5.11,4.89,2.94,2.95,0.968,4.53,7.12,6.14,3.45,5.45,1.8,4.56,0.983,1.74,2.43,3.9,2.63,3.07,1.41,4.74
ATCTCTAGGTTACCAAGTTCAGTGAATGCCGAAC,0.872,1.95,1.86,1.47,1.16,2.15,1.82,1.97,0.559,0.955,4.8,4.07,1.25,1.33,1.15,3.34,4.37,1.46,1.16,2.31
